ALDH1A1 block – blocks purified human ALDH1A1 activity; Potency, µM (titrated, usually from 75.3 µM), without a hit: at the highest dose activity, negative = inhibition, usual class: inhibitors; P00352; Purified ALDH1A1, NADH fluorescence, propionaldehyde substrate; AID 1030; hit rate 7.3% among 220,000;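 further: potency means the concentration at half of the fitted maximal effect; plate controls were no enzyme wells and a reference inhibitor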
HTT ATP protect – Huntington cell model cytoprotection by ATP luminescence; hit rate 0.14% among 230,000; Potency, µM (titrated, usually from 56.4 µM), inactives show cytoprotection (ATP increase), hits mostly activators; PC12 HTT-Q103 induced, cytoprotection, ATP luminescence, 40 h; active means well fitted curve in the direction sought with a large enough effect; inconclusive means small, poorly fitted or top-dose-only effect, or another doubt; inactive means no such curve, though single readings can be large; an effect the other way counts as inactive or inconclusive; further: potency means the concentration at half of the fitted maximal effect; % of control where 0% means no effect; nearly all actives have a fitted effect of over 45% in size
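Readout: ATPlite luminescence (ATP level). Model: stable PC12, inducible Htt exon1 Q103-GFP. Inducer: tebufenozide, 100 nM final. Compounds: dose series. No G418 in medium.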
HPGD block – blocks human HPGD enzyme activity | P15428 | purified HPGD, NADH fluorescence kinetic, PGE2 substrate | Potency, µM, inactives show at the highest dose activity change, negative = inhibition, hits mostly inhibitors | hit rate 4.3% among 150,000; further: potency means the concentration at half of the fitted maximal effect; on the % scale 0 is the no-effect control and ±100 the full control effect
Target sequence (P15428 whole entry, looked up): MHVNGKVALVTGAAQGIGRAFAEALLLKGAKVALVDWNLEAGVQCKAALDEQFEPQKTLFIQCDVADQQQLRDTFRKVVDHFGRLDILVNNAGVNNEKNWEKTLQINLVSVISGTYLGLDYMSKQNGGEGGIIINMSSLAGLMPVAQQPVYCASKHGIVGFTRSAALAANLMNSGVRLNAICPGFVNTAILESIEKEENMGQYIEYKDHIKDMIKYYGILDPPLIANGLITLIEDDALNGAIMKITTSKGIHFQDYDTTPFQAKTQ
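20 nM HPGD preincubated 15 min at room temperature with compound in 50 mM Tris-HCl pH 8, 0.01% Tween 20. Started with 1 mM NAD+ and 30 uM prostaglandin E2; NADH fluorescence (360/450 nm) read 5 times over 30-s intervals, last minus first.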
HttQ103 aggreg – inhibitors of mutant huntingtin aggregate formation in PC12 cells; PC12 HttQ103-GFP aggregates, Acumen cytometry, 40 h; Potency, µM (highest dose often 46.1 µM), without a hit: at the top dose activity change, negative = inhibition, most hits filed as inhibitors; hit rate 1.1% among 220,000; active means well fitted curve in the direction sought with a large enough effect; inconclusive means small, poorly fitted or top-dose-only effect, or another doubt; inactive means no such curve, though single readings can be large; an effect the other way counts as inactive or inconclusive; further: potency means the concentration at half of the fitted maximal effect; on the % scale 0 is the no-effect control and ±100 the full control effect; nearly all actives have a fitted effect of over 60% in size
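Ecdysone-promoter PC12 model expressing HTT exon 1 Q103 fused to GFP, induced by tebufenozide at 100 nM final. Compounds titrated; aggregates sized 1–25 µm scored on a 488 nm laser cytometer.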
KDM4E inh – blocks human JMJD2E demethylase activity; B2RXH2; JMJD2E catalytic domain, FDH-coupled NADH fluorescence (FDH is formaldehyde dehydrogenase); Potency, µM (series often up to 57.1 µM), without a hit: at the top dose activity change, negative = inhibition, most hits filed as inhibitors; hit rate 1.6% among 230,000; AID 2147;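 further: potency means the concentration at half of the fitted maximal effect; 0% = wells with enzyme and -100% = buffer wells without enzyme; nearly all actives have a fitted effect of over 50% in size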
Target sequence (B2RXH2 1-337 limits assumed): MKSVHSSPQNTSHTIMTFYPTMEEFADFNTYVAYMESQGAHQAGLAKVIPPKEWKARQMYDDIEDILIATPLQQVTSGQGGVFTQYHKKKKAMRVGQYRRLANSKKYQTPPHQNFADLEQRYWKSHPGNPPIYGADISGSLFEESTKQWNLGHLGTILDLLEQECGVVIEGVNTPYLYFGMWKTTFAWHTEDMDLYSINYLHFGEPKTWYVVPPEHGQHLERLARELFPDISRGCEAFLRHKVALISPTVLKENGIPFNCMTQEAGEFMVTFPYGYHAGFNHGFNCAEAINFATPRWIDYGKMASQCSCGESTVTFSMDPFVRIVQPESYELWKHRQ
CBFb RUNX1 block – inhibitors of human CBF-beta and RUNX1 interaction | AlphaScreen CBFb-His/RUNX1-biotin binding, biochemical | Q01196+Q13951 | 230,000 tested, under 10 active | AID 1477 | Potency, µM (highest dose often 59.8 µM), for inactives: at the highest dose activity, negative = inhibition, usual class: inhibitors; active means well fitted curve in the direction sought with a large enough effect; inconclusive means small, poorly fitted or top-dose-only effect, or another doubt; inactive means no such curve, though single readings can be large; an effect the other way counts as inactive or inconclusive; further: % of control where 0% means no effect
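His-tagged CBF-beta and biotinylated RUNX1 (30 nM each) were premixed 20 min at room temperature, exposed to compound for 15 min, then given nickel-chelate and streptavidin AlphaScreen beads (50 ng each). After 90 min, AlphaScreen signal was read.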
Numbers without * were called inactive; i = inactive; ? = inconclusive; · = no result given; ! = not active in a repeat; [ ] = another dose, or the depositor's remark. An excerpt weighted towards active compounds, which were near 9.8% of everything screened. Unless noted, the call rests on the fitted dose curve; in most records, active means well fitted inhibition curve with a large enough effect (not every such curve was filed as active); inconclusive means small, poorly fitted or top-dose-only effect, or another doubt; inactive means no such curve, though single readings can be large or run the other way.

SMILES	ALDH1A1 block	HTT ATP protect	HPGD block	HttQ103 aggreg	KDM4E inh	CBFb RUNX1 block
CC1(C)NC(=O)N(CCCCOc2ccc3ccccc3c2Cl)C1=O	18µM*	7%	-28%	-57%	-25%	-16%
CCc1ccc(NSc2ccccc2[N+](=O)[O-])cc1	?	-16%[10 µM]	0%	-24%	-6%	?
CC(C)C(=O)N(c1ccc2oc(=O)sc2c1)S(=O)(=O)c1cccs1	?	13µM*	-26%	·	-2%	-23%
O=C(N/N=C/c1ccc(N2CCOCC2)o1)c1cccc([N+](=O)[O-])c1	18µM*	·	-27%	13%	4%	-7%
NC(=O)c1c(-c2ccc(Cl)cc2Cl)csc1NC(=O)Cc1ccccc1	?	0%[10 µM]	-15%	11µM*	7%	-1%
COc1ccc(CC(=O)Nc2ccc(C(=O)NC(C)(C)C)cc2)cc1OC	0%	-5%	·	-14%[9.22 µM]	2%	-2%
O=[N+]([O-])c1cccc(/C=N\N=C2c3ccccc3-c3ccccc32)c1O	-7%	0%[10 µM]	28µM*	-7%	-5%	3%
CCc1cc(C=NC2CCCCC2)c(O)s1	?	-17%	4.5µM*	-5%	-9%	-11%
O=C(O)CC/C=C\C[C@@H]1CO[C@H](c2ccccc2Cl)O[C@@H]1c1ccccc1O	0%	3%	-3%	·	1%	13%[21.7 µM]
Cc1ccc(C(=O)N2CCC(Cc3ccccc3)CC2)cc1[N+](=O)[O-]	14µM*	-4%	·	?	1%	-6%
CN1CCN(CC(=O)N2c3ccccc3Sc3cc4ccccc4cc32)CC1	-1%[13.5 µM]	7%[10 µM]	0%	·	·	·
COC(=O)CC1c2ccccc2C(Cc2ccc3c(c2)OCO3)=C(C)N1C(=O)OC (configuration not stated)	4%	-81%	-7%	·	-1%	7%
COc1cc(/C=N/NC(=S)NC2CC3C=CC2C3)cc(OC)c1OC (configuration not stated)	2.5µM*	-16%[10 µM]	·	-4%[9.22 µM]	-14%	-3%
O=C(NC1CCCC1)C(c1cccnc1)N(C(=O)c1csnn1)C1CCCC1 (configuration not stated)	?	27%[1.9 µM]	5%	2%	-1%	2%
COc1cc([N+](=O)[O-])cc(/C=N/NC(=O)Cn2nccc2C)c1O	·	-5%[10 µM]	·	16%[9.22 µM]	13µM*	?
O=C(Nc1ccccc1)C1CCCCC1	8%	-20%[10 µM]	25µM*	-16%	6%	9%
CCN(c1ccccc1)S(=O)(=O)c1ccc(NC(=S)NC(=O)c2cccs2)cc1	6.3µM*	-54%	-21%	?	-4%	-10%
COCCn1c(SCC(=O)N2CCCc3ccccc32)nnc1-c1ccco1	-2%	-3%[10 µM]	-9%	-13%	6%	8%
O=C(COC(=O)Cc1ccc(S(=O)(=O)N2CCOCC2)s1)Nc1ccc2c(c1)OCO2	20µM*	-15%	-12%	6%[9.22 µM]	-12%	0%
CCSC1=C(C#N)C(c2ccc(C)o2)CC(=O)N1 (configuration not stated)	·	-1%[10 µM]	·	14%[9.22 µM]	4%	1%
Cc1cccc2nc(Cn3c(=O)n(CCCC(=O)NCc4ccco4)c(=O)c4ccccc43)cc(=O)n12	20µM*	·	28µM*	-9%	3%	-2%
O=C(c1ccc(S(=O)(=O)N2CCCCCC2)cc1)N1CCN(c2ccccn2)CC1	13µM*	-2%	-18%	-20%	5%	25%
CN(C)CCNc1nc2c(c(=O)[nH]c(=O)n2C)n1CC(O)COc1ccc(Cl)cc1Cl (configuration not stated)	?	-9%[0.074 µM]	22µM*	13%	2%	12%
Cc1nc2ccc(NC(=O)c3ccc(F)c(S(=O)(=O)N4CCOCC4)c3)cc2s1	?	-133%	i	?	1%	-2%
CC(C)Cn1c(-c2csc(C(C)C)c2)n[nH]c1=S	?	-9%	·	6%[9.22 µM]	?	-2%
SMILES	ALDH1A1 block	HTT ATP protect	HPGD block	HttQ103 aggreg	KDM4E inh	CBFb RUNX1 block
Cc1ccccc1-c1cc(C(=O)Nc2sc(C)c(C)c2C(N)=O)c2ccccc2n1	?	-55%	32µM*	?	-10%	-3%
COC(=O)C1=C(C)N=C2SC(C#N)=C(N)N2C1c1cccc(OC)c1 (configuration not stated)	13µM*	11%	-10%	10%	4%	4%
COc1ccc(Cc2nnc(N/N=C/c3ccc(O)cc3O)[nH]c2=O)cc1OC	-7%	18%[10 µM]	32µM*	10%	-1%	-7%
CCCNS(=O)(=O)c1ccc(CCC(=O)NCCc2ccc(OC)c(OC)c2)cc1	?	-12%[10 µM]	·	-17%[9.22 µM]	0%	-2%
CC(C)(C)NC(=O)CSCc1c(Cl)cccc1Cl	5%	·	25µM*	-15%	3%	7%
COc1ccc2cc(C(C)CO)ccc2c1 (configuration not stated)	-7%	1%	-8%	8%	-8%	8%
CCCc1cc(C(=O)Nc2nccs2)cs1	?	-21%[10 µM]	10µM*	-2%	-3%	-3%
Cc1ccc(-c2nc(N)sc2CC(=O)OCC(=O)NCCC(C)C)cc1	-2%	-17%[10 µM]	-22%	6%	-23%	-6%
Cc1ccc(C)n1-c1nccc(-c2ccco2)n1	?	5%[10 µM]	·	6%	?	-1%
Cc1ccnc(N/N=C/c2ccco2)n1	5%	-51%	-21%	-14%	-6%	-13%
CCOc1ccc(N=c2cc(-c3ccc(OC)cc3)oc3ccccc23)cc1	0%	-8%[10 µM]	-7%	3.2µM*	-6%	?
COc1cc(/C=C2/SC(=O)NC2=O)ccc1Oc1ccc([N+](=O)[O-])cc1[N+](=O)[O-]	·	-17%[10 µM]	·	25%[9.22 µM]	5%	10%
O=C(CCN1C(=O)c2cccc3cccc(c23)C1=O)Nc1ccccc1	9%	-18%	·	7%	?	8%
COc1ccc(CNC(=O)C2CC(=O)N(c3ccc(OCC(=O)N4CCCCC4)cc3)C2)cc1 (configuration not stated)	?	7%	14µM*	-9%	-2%	-10%
OCC1(CO)COC(c2ccccc2)=N1	3%	1%	·	24%	-4%	7%
CCn1c(SCc2ccccc2Cl)nc2nc3c(cc2c1=O)CCCC3	16µM*	-4%[10 µM]	-13%	?	0%	-20%
COc1ccc(-c2nnc(SCC(=O)O)n2C)cc1OC	4%	-20%	·	-20%	1%	8%
CCN(CC)CCCN=Cc1c(O)n(-c2cccc(C)c2)c(=O)c2ccccc12	·	12%[10 µM]	·	-6%[9.22 µM]	?	12%
COC(=O)CCC(=O)OC1(C)C(=O)C=C2C=C(C3CC3)N(C3CCCCC3)C=C2C1=O (configuration not stated)	-3%[13.5 µM]	0%[10 µM]	-2%	-35%[9.22 µM]	16µM*!	19%[13.1 µM]
c1nc(N2CCC3(CC2)OCCO3)c2c3c(sc2n1)CCCC3	?	-22%[0.074 µM]	-3%	-19%[9.22 µM]	4%	-1%
